Records with an inconclusive call do not appear. Calls of active or inactive are those of the source. Unless noted, calls come from the whole dose curve; as a rule, active = well fitted curve in the direction sought with a large enough effect; inconclusive = small, poorly fitted or top-dose-only effect, or another doubt; inactive = no such curve, though single readings can be large; an effect the other way counts as inactive or inconclusive.
Experiments:
[1] = target: DNA repair nuclease/redox regulator APEX1 (Homo sapiens) (UniProt P27695); assay: qHTS Validation Assay for Inhibitors of the Human Apurinic/apyrimidinic Endonuclease 1 (APE1) (AID 1705;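 note: TAMRA fluorescence gain over two minutes as APE1 cuts a quenched THF abasic duplex; % is set by controls: 0 for no effect and ±100 for the full control effect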)
Summary of the method: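 Read-out: TAMRA fluorescence (525 nm ex, 598 nm em) from cleavage of a quenched THF abasic-site duplex, 50 nM final; activity taken as intensity change between third and first of three reads 60 s apart.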

[2] = Counterscreen for APE1 Inhibitors: Fluorescent Dye Displacement Validation Assay (AID 1707);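 note: plate controls were ThO with dsDNA and no compound for no effect and ThO without dsDNA for full effect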
Summary of the method: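 Assay buffer: Tris-HCl pH7.5 with 50mM NaCl, 2 mM MgCl2, 0.01% Tween-20. Dye 250 nM, duplex 50 nM final. Readout: decrease in ThO endpoint fluorescence, 480 nm excitation, 540 nm emission.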

[3] = qHTS for differential inhibitors of proliferation of Plasmodium falciparum line Dd2 (AID 1882); conditions: Potency: Plasmodium falciparum Dd2 proliferation inhibition; note: potency is the fitted concentration of half-maximal effect; nearly all actives have a fitted effect of over 65% in size
Summary of the method: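 Dd2-infected erythrocytes (0.3% parasitemia, 2.5% hematocrit final) incubated with compound 72 h at 37 C, 5% CO2; lysed with saponin/Triton buffer containing SYBR Green I, incubated overnight in the dark, then read by fluorescence (485/535 nm). Normalized to 0.29 uM artemisinin and DMSO.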

[4] = target: Ferritin light chain (Equus caballus) (UniProt P02791); assay: qHTS Validation Assay for Identification of Novel General Anesthetics (AID 2323); note: % is set by controls: 0 for no effect and ±100 for the full control effect
Summary of the method: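 10 uM horse-spleen apoferritin + 1-AMA (50% saturated, PBS); cpd pin-transferred, 10 min RT. Ex 380/Em 535 nm endpoint. Activity normalized between free 1-AMA and 1-AMA/apoferritin; 4-parameter Hill fit of concentration-response.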

[5] = target: ATP-dependent DNA helicase Q1 (Homo sapiens) (UniProt P46063); assay: qHTS Validation Assay for Inhibitors of RecQ-Like Dna Helicase 1 (RECQ1) (AID 2353);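 note: plate controls were DMSO vehicle for no effect and enzyme-free control for full effect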
Summary of the method: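 50 nM RECQ1T1 preincubated 15 min with compound in Tris pH 8.0 buffer with MgCl2, DTT, Tween-20 and 2.5 ug/ml poly(dI-dC); started with 200 nM TAMRA/BHQ-2 forked duplex and 2 mM ATP. Unwinding read as fluorescence (525/598 nm), two reads 2 h apart.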

[6] = target: RecQ-like DNA helicase BLM (Homo sapiens) (UniProt P54132); assay: qHTS Validation Assay for Inhibitors of Bloom's syndrome helicase (BLM) (AID 2364);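 note: plate controls were DMSO vehicle for no effect and enzyme-free control for full effect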
Summary of the method: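 Forked 20-bp duplex substrate (200 nM, TAMRA/BHQ-2) plus 2 mM ATP added after 15 min compound preincubation with 50 nM enzyme, pH 8.0, poly(dI-dC) 2.5 ug/ml. Strand separation followed by fluorescence (525/598 nm) over 2 h, normalized to enzyme-free and DMSO controls.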

[7] = Validation screen for small molecules that induce DNA re-replication in MCF 10A normal breast cells (AID 463097); note: 0% is about no effect; nearly all actives have a fitted effect of over 60% in size
Summary of the method: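 250 MCF 10A cells/well; compound pin-transferred; 48 hr, 37 C, 5% CO2; Hoechst 40 min; imaged 405/500-530 nm. Hits = more high-intensity nuclei.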

[8] = Quantitative high throughput screen for delayed death inhibitors of the malarial parasite plastid, 96 hour incubation (AID 488745); note: potency is the fitted concentration of half-maximal effect; nearly all actives have a fitted effect of over 70% in size
Summary of the method: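 Infected erythrocytes were added to compound in Albumax-supplemented RPMI 1640 at 0.1% parasitemia and 2% hematocrit (final), incubated 96 h at 37 C under 5% CO2, then luciferase reagent was added and luminescence measured.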

[9] = Quantitative high throughput screen for delayed death inhibitors of the malarial parasite plastid, 48 hour incubation (AID 488752); note: potency is the fitted concentration of half-maximal effect; nearly all actives have a fitted effect of over 65% in size
Summary of the method: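 Readout is firefly luciferase luminescence from a reporter integrated into the parasite genome, with lower signal taken as inhibited growth. Infected red cells (0.1% parasitemia, 2% hematocrit final) are cultured with compound for one 48 h cycle at 37 C.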

[10] = Validation screen for small molecules that induce DNA re-replication in SW480 colon adenocarcinoma cells (AID 504364); note: 0% is about no effect
Summary of the method: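 250 cells/well; compound pinned in; 48 hr, 37 C, 5% CO2; Hoechst added, 40 min; nuclear fluorescence imaged, 405 ex / 500-530 em; re-replication scored as increase in high-intensity nuclei.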

[11] = target: Catechol O-methyltransferase (Homo sapiens) (UniProt P21964); assay: Confirmatory Screen for Target Class Profiling of Small Molecule Inhibitors of Methyltransferases (AID 1745852; calls by dose curve); conditions: MTase-Glo luminescence, SAH detection, recombinant enzyme; measured here: COMT max response; stronger effect = lower value
[12] = target: Guanidinoacetate N-methyltransferase (Homo sapiens) (UniProt Q14353); assay: as above; conditions: activity change, negative = inhibition: at 57.3 µM (top of the series) unless noted
[13] = target: Nicotinamide N-methyltransferase (Homo sapiens) (UniProt P40261); assay: as above; conditions: MTase-Glo luminescence, SAH detection, recombinant enzyme; measured here: NNMT max response; stronger effect = lower value
[14] = target: Phenylethanolamine N-methyltransferase (Homo sapiens) (UniProt P11086); assay: as above; conditions: MTase-Glo luminescence, SAH detection, recombinant enzyme; measured here: PNMT max response; stronger effect = lower value
[15] = target: Rap guanine nucleotide exchange factor 3 (Homo sapiens) (UniProt O95398); assay: Counterscreen qHTS for agonist of cAMP-regulated guanine nucleotide exchange factor 3 (EPAC1) (AID 1645889); note: potency is the fitted concentration of half-maximal effect; nearly all actives have a fitted effect of over 40% in size
Summary of the method: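 Rap1B-BODIPY-GDP 250 nM + GDP 50 uM; cpds 7-pt, final 9.74 nM–152 uM (activator mode) or from 7.32 nM upwards (inhibitor mode); RT; FI 480/540 nm at 5 and 30 min, then ± cAMP, reread.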

[16] = Stat Signaling Pathway (AID 446; active = well fitted curve in either direction with a large enough effect, not every such curve was filed as active;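 note: ME-180 cervical cancer cells given 40 pM IL-6 alongside compound; SIE-controlled beta-lactamase reporter measured as 460/530 nm FRET emission ratio; % is set by controls: 0 for no effect and ±100 for the full control effect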)
Summary of the method: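 Screening format detects activators and inhibitors alike: ME-180 SIE-bla cells stimulated at 40 pM IL-6 for 5 hrs with compound, then dual-emission beta-lactamase read at 405 nm excitation.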

[17] = target: Glucocorticoid receptor (Homo sapiens) (UniProt P04150); assay: GR-GFP Redistribution (AID 450;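 active = compounds whose dose series gives a full or clear partial fitted curve of increased nuclear translocation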; note: potency is the fitted concentration of half-maximal effect); conditions: U2OS GR-GFP nuclear translocation, laser cytometry, 2 h
[18] = target: Glucocorticoid receptor (Homo sapiens) (UniProt P04150); assay: GR-EFC Redistribution (AID 451; calls by dose curve; note: potency is the fitted concentration of half-maximal effect); conditions: CHO-K1 GR-EFC translocation, beta-gal luminescence, 2 h
Summary of the method: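 Translocation of GR-ED fusion to nuclear EA restores b-gal, read by luminescence after 1 h room-temperature detection. Engineered CHO-K1 biosensor cells, 1,000/well, exposed 2 h at 37 C to titrations up to 46 uM final.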

[19] = target: Mitogen-activated protein kinase 10 (Mus musculus) (UniProt Q61831); assay: JNK3 AlphaScreen Assay (AID 530; active = well fitted curve in either direction with a large enough effect, not every such curve was filed as active;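 note: kinase came from lysate of stimulated human HepG2 cells; signal reports phosphorylation of biotinylated GST-cJun 1-79 at Ser73 with 10 µM ATP; % is set by controls: 0 for no effect and ±100 for the full control effect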)
Summary of the method: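 Compound titrations were preincubated 15 minutes at room temperature with substrate, antibody and pre-activated JNK3-containing HepG2 lysate. Reactions were started with 10 uM ATP and stopped with EDTA-containing bead buffer for AlphaScreen detection.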

[20] = target: 3',5'-cyclic-AMP phosphodiesterase 4B (Homo sapiens) (UniProt Q07343); assay: qHTS Assay for Inhibitors of PDE-IV (AID 607; active = well fitted activation curve with a large enough effect in the main read-out, with a control signal flat, not every such curve was filed as active; note: % of control where 0% means no effect)
Summary of the method: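 The readout is membrane depolarisation from a cAMP-sensing CNG channel, detected with a potential dye at ex 535/em 590. Cells were HEK293-derived (endogenous PDE-IV) at 1000 cells/well, titrated up to 22.9 uM final.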

[21] = target: Guanine nucleotide-binding protein G(i) subunit alpha-1 (Homo sapiens) (UniProt P63096); assay: qHTS Assay for Inhibitors of RGS12 GoLoco Motif Activity (Green Fluorophore) (AID 879);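 note: 0% = labeled peptide with Gαi1 and full inhibition = labeled peptide alone without protein; negative values mean loss of peptide binding seen as reduced polarization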
Summary of the method: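 Fluorescence polarization assay: 50 nM Gαi1 with 10 nM FITC-labeled RGS12 GoLoco peptide in 10 mM Tris pH 7.5, 150 mM NaCl, 0.1 mM GDP, 0.05% NP40, 10 min at room temperature with compound.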

[22] = qHTS Assay for Identification of Small Molecule Antagonists for Thrombopoietin (TPO) Signaling Pathway (AID 918); conditions: TPO-dependent cell signaling reporter, antagonist mode; note: potency is the fitted concentration of half-maximal effect; nearly all actives have a fitted effect of over 60% in size
Summary of the method: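 Ba/F3 (murine, hTPO-R, GPIIb-luc reporter); overnight IL-3 withdrawal; cpd + TPO 26 pM final (EC50); 24 h 37 C/5% CO2; Steadylite luminescence after 10 min RT.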

[23] = target: Muscarinic acetylcholine receptor M1 (Rattus norvegicus) (UniProt P08482); assay: qHTS Assay for Antagonists of Acetylcholine Muscarinic M1 Receptor: Measurement of IP-One Response (AID 944); note: nearly all actives have a fitted effect of over 75% in size
Summary of the method: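 M1-CHO (rat), 2000 cells/well, overnight recovery; cpd 10 min; carbachol EC80 (200 nM), 30 min, HEPES buffer + 50 mM LiCl pH 7.4; IP-One HTRF, Ex 337, Em 620/665 nm.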

[24] = target: Pyruvate kinase (Leishmania mexicana) (UniProt Q27686); assay: qHTS Validation Assay for Inhibitors of Leishmania Mexicana Pyruvate Kinase (AID 945);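 note: 0% = DMSO only neutral control wells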
Summary of the method: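 Mutant LmPYK (E451W), 0.2 nM, plus 0.5 mM PEP and 0.1 mM ADP in 50 mM imidazole pH 7.2 containing 0.01% Tween 20 and 0.05% BSA. Incubated 1 h at room temperature; luminescence via PKLight, normalized to DMSO.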

[25] = target: Pyruvate kinase PKM (Homo sapiens) (UniProt P14618); assay: qHTS Assay for Activators of Human Muscle Pyruvate Kinase (AID 954; active = well fitted curve in the direction sought with a large enough effect, not every such curve was filed as active;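 note: 0% = uninhibited enzyme and -100% = no enzyme or full thiadiazolimine inhibition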)
Summary of the method: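 Reaction: 0.1 nM purified PKM2 with 0.5 mM phosphoenolpyruvate and 0.1 mM ADP, room temperature, 1 h. Readout: luciferase-based ATP luminescence after stop reagent. Activators judged against a 0.3 nM enzyme column.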

[26] = target: Alpha-galactosidase A (Homo sapiens) (UniProt P06280); assay: Counterscreen for Glucocerebrosidase Inhibitors: qHTS Assay for Human alpha-Galactosidase at pH 4.5 (AID 992); note: 0% is about no effect
Summary of the method: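 Concentration-response curves (0.7 nM to 77 uM final) were modeled with the Hill equation to give AC50. Reactions: 2 nM enzyme, 80 uM fluorogenic alpha-galactoside, pH 4.5 citric acid buffer, 20 min, room temperature.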

[27] = target: alpha-glucosidase (Oryza sativa, rice) (UniProt Q653V4); assay: Counterscreen for Glucocerebrosidase Inhibitors: qHTS Assay for Rice alpha-Glucosidase at pH 5.0 (AID 997);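 note: 0% = full activity with enzyme and -100% = basal without enzyme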
Summary of the method: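 Rice alpha-glucosidase (4 nM final) with 400 uM 4-methylumbelliferyl-alpha-D-glucopyranoside in citrate buffer pH 5.0, 20 min at room temperature, stopped at pH 10; fluorescence 365/440 nm, compounds 0.7 nM–77 uM, AC50 from Hill fits.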

[28] = qHTS for differential inhibitors of proliferation of Plasmodium falciparum line 7G8 (AID 1815);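 note: potency is the fitted concentration of half-maximal effect; parasite growth measured after three days of incubation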
[29] = qHTS for differential inhibitors of proliferation of Plasmodium falciparum line GB4 (AID 1816); conditions: Potency: Plasmodium falciparum GB4 proliferation inhibition;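 note: potency is the fitted concentration of half-maximal effect; parasite growth measured after 72 h incubation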
[30] = target: M-phase phosphoprotein 8 (Homo sapiens) (UniProt Q99549); assay: qHTS Validation Assay for Inhibitors for MPP8 Chromodomain Interactions with Methylated Histone Tails (AID 488949); note: potency is the fitted concentration of half-maximal effect; nearly all actives have a fitted effect of over 55% in size
Summary of the method: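 AlphaScreen read-out: streptavidin donor and nickel chelate acceptor beads (final 10 ug/mL), 30 min in the dark at RT. Complex of 50 nM MPP8 and 50 nM b-H3(1-18)K9me3 peptide had been exposed to compounds for 30 min beforehand.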

[31] = target: Thyrotropin receptor (Homo sapiens) (UniProt P16473); assay: qHTS Assay for Antagonists of the Thyroid Stimulating Hormone Receptor (AID 488980); note: 0% is about no effect
Summary of the method: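 TSHR-HEK293 cells; 70 uM RO 20-1724 PDE inhibitor; compound + EC80 TSH (4 nM final); anti-cAMP cryptate antibody/cAMP-d2 in lysis buffer, 30 min RT; HTRF 665/620 nm read.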

[32] = target: Thyrotropin-releasing hormone receptor (Homo sapiens) (UniProt P34981); assay: qHTS for Small Molecule Agonists and Allosteric Enhancers of Human TRH Receptor: Validation Screen for Agonists (AID 493127;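 active = calcium activation more than 3 SD above the typical response in the agonist read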;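 note: intracellular calcium rise by fluo-8 fluorescence before TRH EC20 addition; 0% is about no effect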); conditions: TRH receptor agonist cell assay; at 2 µM; stronger effect = higher value
Summary of the method: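 Cells 2000/well, 10% FCS, 18 h 33.5C/5% CO2 → fluo-8 Ca dye, RT 30 min–1.5 h → FDSS baseline 10 × 1 s → compound added → 230 cycles (1 s/cycle) agonist mode. TRH controls.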

[33] = target: Galactokinase (Homo sapiens) (UniProt P51570); assay: qHTS Validation Assay for Inhibitors of Human Galactokinase (GALK) (AID 493189); note: 0% is about no effect
Summary of the method: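 Luminescence from leftover ATP (Kinase-Glo Plus, 10 min) served as read-out after a 1 h room-temperature reaction of 5 nM GALK, 100 uM galactose and 35 uM ATP at pH8.0.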

Chain of Phenylethanolamine N-methyltransferase (Homo sapiens) (P11086 whole entry, looked up): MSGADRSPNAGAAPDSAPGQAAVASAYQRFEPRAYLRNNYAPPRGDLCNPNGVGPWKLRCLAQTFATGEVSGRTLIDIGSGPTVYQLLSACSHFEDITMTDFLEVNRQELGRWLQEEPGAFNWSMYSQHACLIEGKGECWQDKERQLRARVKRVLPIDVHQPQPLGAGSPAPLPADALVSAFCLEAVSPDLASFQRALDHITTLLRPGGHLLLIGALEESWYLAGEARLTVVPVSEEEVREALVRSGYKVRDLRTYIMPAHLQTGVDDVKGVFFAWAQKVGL
Chain of Catechol O-methyltransferase (Homo sapiens) (P21964 whole entry, looked up): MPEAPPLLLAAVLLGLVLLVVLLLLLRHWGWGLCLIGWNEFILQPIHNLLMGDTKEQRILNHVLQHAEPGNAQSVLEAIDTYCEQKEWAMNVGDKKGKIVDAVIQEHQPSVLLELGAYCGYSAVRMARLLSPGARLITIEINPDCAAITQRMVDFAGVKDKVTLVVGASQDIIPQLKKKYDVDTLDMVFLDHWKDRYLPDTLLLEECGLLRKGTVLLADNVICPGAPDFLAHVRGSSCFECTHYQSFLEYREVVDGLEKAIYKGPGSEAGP
Chain of Nicotinamide N-methyltransferase (Homo sapiens) (P40261 whole entry, looked up): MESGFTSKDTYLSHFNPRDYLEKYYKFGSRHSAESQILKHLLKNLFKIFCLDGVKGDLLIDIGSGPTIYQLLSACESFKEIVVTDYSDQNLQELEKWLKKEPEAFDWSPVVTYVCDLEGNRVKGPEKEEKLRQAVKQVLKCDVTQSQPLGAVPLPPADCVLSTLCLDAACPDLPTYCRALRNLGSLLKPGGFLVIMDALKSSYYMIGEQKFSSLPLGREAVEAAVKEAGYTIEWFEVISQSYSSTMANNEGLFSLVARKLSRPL
Chain of Glucocorticoid receptor (Homo sapiens) (P04150 whole entry, looked up, the tested form may be a part): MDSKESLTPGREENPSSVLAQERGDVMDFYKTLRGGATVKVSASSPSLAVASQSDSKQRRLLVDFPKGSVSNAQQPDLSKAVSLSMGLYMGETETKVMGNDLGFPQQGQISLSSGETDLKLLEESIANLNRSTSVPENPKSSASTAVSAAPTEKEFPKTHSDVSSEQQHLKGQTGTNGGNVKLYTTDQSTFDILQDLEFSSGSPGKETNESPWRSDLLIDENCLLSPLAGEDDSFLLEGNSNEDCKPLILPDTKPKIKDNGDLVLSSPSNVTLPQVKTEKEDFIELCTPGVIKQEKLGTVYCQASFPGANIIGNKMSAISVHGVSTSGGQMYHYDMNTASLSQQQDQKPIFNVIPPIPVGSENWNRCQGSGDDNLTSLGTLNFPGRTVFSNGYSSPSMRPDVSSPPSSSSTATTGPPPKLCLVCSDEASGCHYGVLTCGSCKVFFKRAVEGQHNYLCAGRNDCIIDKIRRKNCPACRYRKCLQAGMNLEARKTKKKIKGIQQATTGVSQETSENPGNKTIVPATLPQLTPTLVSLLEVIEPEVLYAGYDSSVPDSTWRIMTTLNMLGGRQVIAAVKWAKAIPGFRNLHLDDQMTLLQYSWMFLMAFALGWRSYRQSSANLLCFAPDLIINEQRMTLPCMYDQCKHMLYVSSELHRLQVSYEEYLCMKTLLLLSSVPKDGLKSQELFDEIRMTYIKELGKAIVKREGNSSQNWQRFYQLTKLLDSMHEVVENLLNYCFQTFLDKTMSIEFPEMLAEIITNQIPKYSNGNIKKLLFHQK
Chain of ATP-dependent DNA helicase Q1 (Homo sapiens) (P46063 whole entry, looked up): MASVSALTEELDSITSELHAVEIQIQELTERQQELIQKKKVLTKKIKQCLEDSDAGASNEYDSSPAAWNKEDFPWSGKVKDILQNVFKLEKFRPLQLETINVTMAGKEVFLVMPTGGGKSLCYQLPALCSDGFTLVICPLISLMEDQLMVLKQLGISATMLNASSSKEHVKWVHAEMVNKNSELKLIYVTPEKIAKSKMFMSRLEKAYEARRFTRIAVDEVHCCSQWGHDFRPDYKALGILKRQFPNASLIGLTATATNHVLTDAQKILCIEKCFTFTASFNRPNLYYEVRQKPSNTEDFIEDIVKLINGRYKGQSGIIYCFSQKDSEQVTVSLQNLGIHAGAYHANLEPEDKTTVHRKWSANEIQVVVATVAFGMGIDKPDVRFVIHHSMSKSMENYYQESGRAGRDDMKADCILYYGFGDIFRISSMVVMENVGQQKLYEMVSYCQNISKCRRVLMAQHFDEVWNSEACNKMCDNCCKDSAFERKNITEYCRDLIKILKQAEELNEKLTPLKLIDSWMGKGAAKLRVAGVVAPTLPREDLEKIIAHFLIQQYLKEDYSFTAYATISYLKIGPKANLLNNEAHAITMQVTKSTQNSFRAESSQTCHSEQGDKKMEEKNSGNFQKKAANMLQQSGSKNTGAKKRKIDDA
Chain of Ferritin light chain (Equus caballus) (P02791 2-175 limits assumed): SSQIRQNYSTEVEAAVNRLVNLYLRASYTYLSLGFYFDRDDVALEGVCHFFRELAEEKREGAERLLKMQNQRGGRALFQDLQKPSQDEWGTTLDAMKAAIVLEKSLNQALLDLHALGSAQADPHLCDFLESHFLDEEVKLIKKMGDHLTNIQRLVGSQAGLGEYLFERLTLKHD
Chain of DNA repair nuclease/redox regulator APEX1 (Homo sapiens) (P27695 whole entry, looked up): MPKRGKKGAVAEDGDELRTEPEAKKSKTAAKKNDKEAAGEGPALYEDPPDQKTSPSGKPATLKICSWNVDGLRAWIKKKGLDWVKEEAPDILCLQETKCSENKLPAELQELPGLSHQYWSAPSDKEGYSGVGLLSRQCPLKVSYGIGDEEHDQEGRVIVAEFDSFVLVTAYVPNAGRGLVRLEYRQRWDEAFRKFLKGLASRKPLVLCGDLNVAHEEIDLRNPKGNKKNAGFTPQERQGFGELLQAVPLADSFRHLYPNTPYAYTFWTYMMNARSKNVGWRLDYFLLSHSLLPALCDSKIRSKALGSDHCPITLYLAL
Chain of Thyrotropin receptor (Homo sapiens) (P16473 whole entry, looked up): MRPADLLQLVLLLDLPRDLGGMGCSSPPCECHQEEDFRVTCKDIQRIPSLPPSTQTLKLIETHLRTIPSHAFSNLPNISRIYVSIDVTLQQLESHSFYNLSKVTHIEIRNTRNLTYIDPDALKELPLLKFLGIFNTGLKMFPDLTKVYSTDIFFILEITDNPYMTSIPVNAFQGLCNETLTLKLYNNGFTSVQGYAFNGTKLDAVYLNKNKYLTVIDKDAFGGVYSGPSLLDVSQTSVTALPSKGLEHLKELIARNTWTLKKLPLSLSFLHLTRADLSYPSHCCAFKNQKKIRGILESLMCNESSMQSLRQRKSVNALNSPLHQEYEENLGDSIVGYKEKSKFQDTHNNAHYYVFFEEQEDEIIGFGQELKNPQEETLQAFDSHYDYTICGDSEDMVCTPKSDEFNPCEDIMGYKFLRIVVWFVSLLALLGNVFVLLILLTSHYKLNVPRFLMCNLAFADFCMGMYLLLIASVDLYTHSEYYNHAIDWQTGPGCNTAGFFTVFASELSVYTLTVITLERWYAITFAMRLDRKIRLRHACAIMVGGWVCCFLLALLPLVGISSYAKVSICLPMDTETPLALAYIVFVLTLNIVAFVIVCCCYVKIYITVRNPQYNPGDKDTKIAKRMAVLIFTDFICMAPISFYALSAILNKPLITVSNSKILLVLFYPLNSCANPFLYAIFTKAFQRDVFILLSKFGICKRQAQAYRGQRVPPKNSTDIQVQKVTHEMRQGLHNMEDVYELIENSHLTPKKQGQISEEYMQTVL
Chain of Guanine nucleotide-binding protein G(i) subunit alpha-1 (Homo sapiens) (P63096 whole entry, looked up): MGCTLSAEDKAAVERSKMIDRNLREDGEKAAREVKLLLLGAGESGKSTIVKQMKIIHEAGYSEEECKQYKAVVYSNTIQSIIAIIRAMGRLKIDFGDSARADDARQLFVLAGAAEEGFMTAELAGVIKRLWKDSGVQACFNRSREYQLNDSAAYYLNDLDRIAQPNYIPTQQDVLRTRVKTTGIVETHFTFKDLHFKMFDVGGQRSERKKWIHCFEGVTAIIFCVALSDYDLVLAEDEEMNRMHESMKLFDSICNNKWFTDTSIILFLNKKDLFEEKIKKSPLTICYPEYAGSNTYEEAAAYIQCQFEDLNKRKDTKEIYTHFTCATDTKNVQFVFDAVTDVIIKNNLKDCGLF
Chain of Pyruvate kinase (Leishmania mexicana) (Q27686 2-499 E452W): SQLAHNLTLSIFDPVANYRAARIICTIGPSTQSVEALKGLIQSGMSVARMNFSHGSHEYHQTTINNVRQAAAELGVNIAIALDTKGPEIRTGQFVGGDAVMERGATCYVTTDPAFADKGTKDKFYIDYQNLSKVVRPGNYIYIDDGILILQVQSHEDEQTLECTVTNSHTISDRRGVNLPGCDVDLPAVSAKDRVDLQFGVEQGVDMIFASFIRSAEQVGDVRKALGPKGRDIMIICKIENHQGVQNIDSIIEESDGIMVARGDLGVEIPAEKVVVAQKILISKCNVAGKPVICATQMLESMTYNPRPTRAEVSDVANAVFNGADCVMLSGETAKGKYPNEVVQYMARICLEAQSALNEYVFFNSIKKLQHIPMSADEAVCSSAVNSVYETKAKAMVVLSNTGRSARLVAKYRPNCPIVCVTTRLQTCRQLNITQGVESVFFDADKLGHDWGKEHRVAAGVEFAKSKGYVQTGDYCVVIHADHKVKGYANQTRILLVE
Chain of Muscarinic acetylcholine receptor M1 (Rattus norvegicus) (P08482 whole entry, looked up): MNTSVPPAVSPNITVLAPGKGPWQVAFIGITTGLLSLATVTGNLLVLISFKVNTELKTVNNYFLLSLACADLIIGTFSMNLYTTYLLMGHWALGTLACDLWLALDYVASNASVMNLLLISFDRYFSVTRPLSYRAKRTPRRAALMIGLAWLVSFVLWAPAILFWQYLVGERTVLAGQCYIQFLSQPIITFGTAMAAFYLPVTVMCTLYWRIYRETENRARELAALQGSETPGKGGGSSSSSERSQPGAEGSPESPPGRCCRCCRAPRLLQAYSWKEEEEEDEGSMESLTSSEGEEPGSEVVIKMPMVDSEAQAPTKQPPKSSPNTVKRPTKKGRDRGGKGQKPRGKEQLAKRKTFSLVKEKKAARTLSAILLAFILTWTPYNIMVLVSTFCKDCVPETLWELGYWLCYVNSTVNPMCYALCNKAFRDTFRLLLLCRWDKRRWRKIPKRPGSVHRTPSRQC

C=C[C@@H]1CN2CC[C@@H]1C[C@@H]2[C@H](O)c1ccnc2ccc(OC)cc12
Potency [1]: inactive | outcome [2]: inactive | Potency [3]: 0.126 µM (active) | outcome [4]: inactive | outcome [5]: inactive | Potency [6]: inactive | Potency [7]: inactive | Potency [8]: 0.0165 µM (active) | Potency [9]: 0.0262 µM (active) | Potency [10]: inactive

O=C(Nc1ccc2c(N3CCCC3)ncnc2c1)c1cc(F)ccc1Cl
activity [11]: -8.67% | activity change, negative = inhibition [12]: -7.52% | activity [13]: -15.4% | activity [14]: -17.8%

CC(C)Cn1c(=O)c2ccccc2n2c(CCC(=O)NCCc3ccc(Cl)cc3)nnc12
activity [11]: -5.92% | activity change, negative = inhibition [12]: -1.54% | activity [13]: -41% | activity [14]: -6.54%

COc1ccc(C(=O)Nc2ccccc2C(=O)O)cc1NC(=O)C(c1ccccc1)c1ccccc1
Potency [15]: 112 µM (active)

CCCC1c2cccn2CCN1C(=O)Nc1cccc(Cl)c1C (centres undefined)
activity [11]: -7.65% | activity change, negative = inhibition [12]: -4.33% | activity [13]: -16% | activity [14]: -8.29%

O=C(c1ccc(C(F)(F)F)cc1)N1CCCC(C(=O)N2CCC(c3nc4ccncc4[nH]3)CC2)C1 (centres undefined)
activity [11]: 9.15% | activity change, negative = inhibition [12]: 6.72% | activity [13]: -28.9% | activity [14]: 9.23%

CC1CCN(CCCNC(=O)C2CCc3sc(C(=O)N4CCCC4)cc3C2)CC1 (centres undefined)
activity [11]: 4.14% | activity change, negative = inhibition [12]: 6.27% | activity [13]: -0.224% | activity [14]: 4.65%

CC(C)C[C@H](N)CSSC[C@@H](N)CC(C)C
outcome [16]: inactive | Potency [17]: > 46 µM (inactive) | Potency [18]: > 46 µM (inactive) | Potency [19]: inactive | Potency [20]: inactive | Potency [21]: inactive | Potency [22]: 12.6 µM (active) | Potency [23]: inactive | outcome [24]: inactive | outcome [25]: inactive | outcome [26]: inactive | outcome [27]: inactive | Potency [1]: inactive | outcome [2]: inactive | Potency [28]: 14.1 µM (active) | Potency [29]: 10 µM (active) | outcome [4]: inactive | outcome [5]: inactive | Potency [30]: 50.1 µM (active) | outcome [31]: inactive | activation [32]: 6.19% (inactive) | outcome [33]: inactive | Potency [10]: inactive
